A short description of assay [1]: qHTS assay to test for compound auto fluorescence at 535 nm (green) in HEK293 cells (AID 720680). (qHTS replaces the single test concentration by a dilution series.)
Assay [2] is described as follows: qHTS assay to test for compound auto fluorescence at 460 nm (blue) in HEK293 cell free culture (AID 720681). Put shortly:
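Compounds were added to cell-free DMEM with 10% FBS and fluorescence read directly. The blue channel used 405 nm excitation and 460 nm emission, with triamterene as the reference fluorophore.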

The nature of assay [3]: qHTS assay to test for compound auto fluorescence at 535 nm (green) in HEK293 cell free culture (AID 720682). In a few lines:
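DMEM + 10% FBS, cell-free; cpd or DMSO pinned in; Ex485/Em535 read; output as fluorescein-equivalent signal.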

Assay [4] in a line: qHTS assay to test for compound auto fluorescence at 590 nm (red) in HEK293 cell free culture (AID 720683). Put shortly: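 Cell-free wells of DMEM with 10% FBS received compound, and intrinsic fluorescence was read at excitation/emission 540/590 nm. Values expressed as equivalence to Rose Bengal sodium.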
Assay [5] can be described thus: qHTS assay to test for compound auto fluorescence at 590 nm (red) in HepG2 cell free culture (AID 720684). In a few lines: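 Compound was pinned into wells holding MEM with 10% FBS and no cells, and red fluorescence was read at Ex/Em 540/590 nm. Signal is expressed as auto fluorescence equivalency relative to Rose Bengal sodium.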
Assay [6] in a line: qHTS assay to test for compound auto fluorescence at 460 nm (blue) in HepG2 cell free culture (AID 720685). Put shortly: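 Compound (23 nL) or DMSO pinned into cell-free MEM with 10% FBS; blue fluorescence read at 405/460 nm excitation/emission, expressed as auto-fluorescence equivalency to triamterene.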
The nature of assay [7]: qHTS assay to test for compound auto fluorescence at 535 nm (green) in HepG2 cell free culture (AID 720686).
The target of assay [8] is Glucocorticoid receptor (Homo sapiens) (UniProt P04150). Briefly: qHTS assay to identify small molecule agonists of the glucocorticoid receptor (GR) signaling pathway (AID 720691; active means well fitted activation curve with a large enough effect in the signal ratio in the repeat runs, not every such curve was filed as active; the % refers to the signal ratio). Put shortly:
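Agonist mode in a HeLa line carrying a GRE-controlled beta-lactamase reporter. Compounds act for 18 h at 37 C before a 2 h room-temperature FRET substrate step and fluorescence reading.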

For assay [9] the target is unchanged. Briefly: qHTS assay to identify small molecule antagonists of the glucocorticoid receptor (GR) signaling pathway (AID 720692; active means well fitted inhibition curve with a large enough effect in the signal ratio in the repeat runs, not every such curve was filed as active; the % refers to the signal ratio). In a few lines:
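Cells plated, rested 4 h at 37 C/5% CO2; compounds in DMSO pin-transferred; dexamethasone added to 5 nM final; 18 h at 37 C; B/G FRET substrate added, 2 h room temperature; fluorescence measured.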

Assay [10] in a line: qHTS assay to identify small molecule antagonists of the glucocorticoid receptor (GR) signaling pathway - cell viability counter screen (AID 720693). Further: nearly all actives have a fitted effect of over 55% in size.
Assay [11] is described as follows: qHTS assay for identifying genotoxic compounds that show differential cytotoxicity against isogenic chicken DT40 cell lines with known DNA damage response pathways - wild type cell line (AID 743012). Further: nearly all actives have a fitted effect of over 60% in size. Further: potency means the concentration at half of the fitted maximal effect. In a few lines:
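Cells (DT40 wild type, 300/well) are treated with DMSO-dissolved compounds after a ~0.5 h pre-incubation and kept 40 h at 37 C/5% CO2. Viability is then measured by CellTiter-Glo luminescence following 30 min at room temperature.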

The nature of assay [12]: qHTS assay for identifying genotoxic compounds that show differential cytotoxicity against isogenic chicken DT40 cell lines with known DNA damage response pathways - Rev3 mutant cell line (AID 743014). Further: nearly all actives have a fitted effect of over 55% in size. Further: potency means the concentration at half of the fitted maximal effect.
A short description of assay [13]: qHTS assay for identifying genotoxic compounds that show differential cytotoxicity against isogenic chicken DT40 cell lines with known DNA damage response pathways - Rad54/Ku70 mutant cell line (AID 743015). Further: nearly all actives have a fitted effect of over 60% in size. Further: potency means the concentration at half of the fitted maximal effect.
The nature of assay [14]: qHTS assay to identify small molecule antagonists of the androgen receptor (AR) signaling pathway - cell viability counter screen (AID 743033; further: nearly all actives have a fitted effect of over 45% in size).
Assay [15] is described as follows: qHTS assay to identify small molecule antagonists of the androgen receptor (AR) signaling pathway using the MDA cell line - cell viability counter screen (AID 743041; further: nearly all actives have a fitted effect of over 45% in size). In a few lines: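 MDA-kb2 AR-luc cells (MMTV-luciferase, AR/GR responsive) treated with compounds plus R1881 agonist for 16 h at 37C. CellTiter-Fluor added at 15.5 h; fluorescence read after 30 min in the same wells.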

Assay [16] is described as follows: qHTS assay to test for compound auto fluorescence at 460 nm (blue) in HepG2 cells (AID 720687). In a few lines:
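HepG2 cells in MEM with 10% FBS, attached overnight at 37 C, were exposed to compound or DMSO for 1 hr at 37 C, 5% CO2. Blue fluorescence was read at 405/460 nm, with triamterene as reference fluorophore.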

Assay [17] addresses Androgen receptor (Homo sapiens) (UniProt P10275). Briefly: qHTS assay to identify small molecule antagonists of the androgen receptor (AR) signaling pathway (AID 743035; active means well fitted inhibition curve with a large enough effect in the signal ratio in the repeat runs, not every such curve was filed as active; the % refers to the signal ratio). In a few lines: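 Antagonism is scored as loss of R1881-driven beta-lactamase reporter expression in HEK293 cells carrying the reporter under a UAS element, after 16 h co-treatment at 37C and a 2 h room-temperature FRET substrate read.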

Assay [18] shares this target. The assay is described as follows: qHTS assay to identify small molecule agonists of the androgen receptor (AR) signaling pathway (AID 743036; active means well fitted activation curve with a large enough effect in the signal ratio in the repeat runs, with a control signal flat, not every such curve was filed as active; the % refers to the signal ratio). In a few lines:
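Screening used 2,000 AR-bla HEK293 cells per well, treated 16 h at 37C with test compounds in DMSO alongside positive and DMSO-only controls; beta-lactamase activity was then read by LiveBLAzer B/G FRET fluorescence after 2 h at room temperature.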

The target is the same in assay [19]. The assay is described as follows: qHTS assay to identify small molecule agonists of the androgen receptor (AR) signaling pathway using the MDA cell line (AID 743040; further: nearly all actives have a fitted effect of over 20% in size). In a few lines: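 MDA-kb2 breast carcinoma cells carrying MMTV-luciferase (responsive to AR and GR), plated 5 h then treated 16 h with compounds at 37C, 0% CO2. Read-out was ONE-Glo luminescence after 30 min at room temperature.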

Assay [20] shares this target. Briefly: qHTS assay to identify small molecule antagonists of the androgen receptor (AR) signaling pathway using the MDA cell line (AID 743042; further: nearly all actives have a fitted effect of over 55% in size). Put shortly: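 MDA-kb2 breast carcinoma cells carrying MMTV-luciferase (AR/GR responsive) were co-treated with compounds and the agonist R1881 for 16 h at 37C. Inhibition read as ONE-Glo luminescence; CellTiter-Fluor fluorescence measured in parallel for cytotoxicity.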

A number with no mark means an inactive call. Records with an inconclusive call do not appear. Activity calls are given as the source filed them. Unless noted, the call rests on the fitted dose curve; in most records, active means well fitted curve in the direction sought with a large enough effect in the repeat runs; inconclusive means weak or mixed curves; inactive means no such curve, though single readings can be large; an effect the other way counts as inactive or inconclusive.
On the % scale 0 is the no-effect control and ±100 the full control effect.

Chain of Glucocorticoid receptor (Homo sapiens) (P04150 whole entry, looked up): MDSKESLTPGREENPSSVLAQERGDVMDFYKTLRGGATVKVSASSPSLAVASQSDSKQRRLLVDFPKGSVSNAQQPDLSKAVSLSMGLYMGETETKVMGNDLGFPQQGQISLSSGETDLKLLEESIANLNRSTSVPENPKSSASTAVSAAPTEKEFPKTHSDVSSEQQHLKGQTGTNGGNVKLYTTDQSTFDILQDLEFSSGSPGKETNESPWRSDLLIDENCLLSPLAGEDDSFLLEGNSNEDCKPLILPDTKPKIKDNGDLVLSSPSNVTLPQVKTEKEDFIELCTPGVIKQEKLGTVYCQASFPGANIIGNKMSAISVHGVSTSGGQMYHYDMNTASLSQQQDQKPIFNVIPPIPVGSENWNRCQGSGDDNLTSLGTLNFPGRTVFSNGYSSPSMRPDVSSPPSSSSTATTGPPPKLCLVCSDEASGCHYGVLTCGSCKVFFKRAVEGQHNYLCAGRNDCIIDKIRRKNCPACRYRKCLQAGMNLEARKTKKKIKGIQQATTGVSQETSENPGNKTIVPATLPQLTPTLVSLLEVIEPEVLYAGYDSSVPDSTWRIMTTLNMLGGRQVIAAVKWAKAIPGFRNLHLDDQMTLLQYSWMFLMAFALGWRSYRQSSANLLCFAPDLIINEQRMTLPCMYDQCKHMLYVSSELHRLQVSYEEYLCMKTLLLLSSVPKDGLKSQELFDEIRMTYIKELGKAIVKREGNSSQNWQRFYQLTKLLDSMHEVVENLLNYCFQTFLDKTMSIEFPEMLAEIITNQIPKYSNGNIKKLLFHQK
Chain of Androgen receptor (Homo sapiens) (P10275 whole entry, looked up): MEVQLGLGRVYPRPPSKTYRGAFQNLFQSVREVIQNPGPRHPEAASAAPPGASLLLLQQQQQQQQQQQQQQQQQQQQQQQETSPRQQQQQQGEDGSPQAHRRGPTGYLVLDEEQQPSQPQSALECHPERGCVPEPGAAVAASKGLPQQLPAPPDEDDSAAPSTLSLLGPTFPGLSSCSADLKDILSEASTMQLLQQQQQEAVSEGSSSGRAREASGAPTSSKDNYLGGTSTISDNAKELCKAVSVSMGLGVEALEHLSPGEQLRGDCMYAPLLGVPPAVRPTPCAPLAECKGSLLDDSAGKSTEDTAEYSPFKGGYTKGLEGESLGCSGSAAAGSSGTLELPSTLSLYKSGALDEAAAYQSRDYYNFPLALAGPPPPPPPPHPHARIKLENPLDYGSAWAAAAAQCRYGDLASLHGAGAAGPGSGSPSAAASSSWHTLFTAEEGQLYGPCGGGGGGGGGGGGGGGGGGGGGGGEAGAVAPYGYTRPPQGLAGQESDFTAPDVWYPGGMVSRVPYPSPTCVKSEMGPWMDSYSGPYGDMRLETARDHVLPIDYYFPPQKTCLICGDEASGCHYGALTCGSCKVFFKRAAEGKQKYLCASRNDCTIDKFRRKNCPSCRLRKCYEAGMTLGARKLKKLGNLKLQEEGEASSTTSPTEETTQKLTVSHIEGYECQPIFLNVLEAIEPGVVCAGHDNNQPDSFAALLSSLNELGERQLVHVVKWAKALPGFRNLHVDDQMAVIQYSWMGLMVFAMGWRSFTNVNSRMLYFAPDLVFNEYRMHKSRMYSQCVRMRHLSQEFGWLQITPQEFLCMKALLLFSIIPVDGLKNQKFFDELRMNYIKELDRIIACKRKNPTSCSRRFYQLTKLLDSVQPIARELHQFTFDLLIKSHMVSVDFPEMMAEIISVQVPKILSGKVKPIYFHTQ

Turning to `C[C@H]1[C@H](NC(=O)/C(=N/OC(C)(C)C(=O)O)c2csc(N)n2)C(=O)N1S(=O)(=O)O` (stereo in doubt), the fluorescence, % of fluorescein in [1] was 0.0034% [at 18.6 µM]. Further, the fluorescence, % of fluorescent control in assay [2] is 0.0562% [at 18.6 µM]; in assay [4], 0.271% [at 18.6 µM]; in assay [6], 0.104% [at 18.6 µM]. Also, in assay [3], the activity change was 0.008% [at 18.6 µM]. For the same compound, the fluorescence, % of Rose Bengal in [5] is 0.467% [at 18.6 µM]. For the same compound, the fluorescence, % of fluorescein control in assay [7] was 0.102% [at 18.6 µM]. Further, the Potency result in assay [8], in [9], in assay [11], in assay [12], in assay [13] and in assay [15] was “inactive” each time. The compound was called inactive in assay [10] and in [14].
With `NC(=O)N[C@@H](CCC(=O)O)C(=O)O`, the outcome in assay [1], in [2], in assay [3], in assay [4], in assay [5] and in assay [6] was inactive. The compound was called inactive in assay [7] and in [14]. For the same compound, the Potency entry in assay [8], in assay [9], in assay [11], in assay [12], in assay [13] and in assay [15] was “inactive” throughout.
On to `CC(C)(C)C(=O)Oc1ccc(S(=O)(=O)Nc2ccccc2C(=O)NCC(=O)O)cc1`, for which the result in assay [1], in assay [2], in assay [3], in assay [4], in assay [5] and in assay [6] was inactive. The outcome in assay [7], in assay [16] and in assay [14] was inactive. In addition, the Potency result in [13] and in assay [15] was “inactive” each time.
With `C[N+]1(CC2COC(c3ccccc3)(c3ccccc3)O2)CCCCC1` (configuration not stated), the compound was called inactive in [1], in assay [2], in [3], in [4], in assay [5] and in assay [6]. The outcome in assay [7], in assay [10] and in assay [14] was inactive. Also, the Potency result in [9] and in assay [15] was “inactive” in each case. Besides, the values for the Potency in [11], in assay [12] and in assay [13] were 26.6 µM (active), 29.8 µM (active) and 26.6 µM (active), respectively.
Turning to `[K+]`, the compound was classed as inactive in assay [1], in assay [2], in assay [3], in assay [4], in [5] and in assay [6]. In addition, the call in assay [7], in [10] and in assay [14] was inactive. Moreover, the Potency entry in assay [8], in assay [9], in [11], in assay [12], in assay [13] and in [15] was “inactive” in each case.
On to `CC1=NN(c2cccc(S(=O)(=O)O)c2)C(=O)C1`, for which the compound was classed as inactive in assay [1], in assay [2], in assay [3], in assay [4], in assay [6] and in assay [7]. Moreover, the result in assay [14], in [18] and in [20] was inactive. The Potency result in assay [8], in assay [9], in assay [12], in assay [13], in assay [17] and in [19] was “inactive” throughout. Besides, in assay [15], the Potency entry was “inactive”.
For the compound `CCCCCCC#CC(=O)OC`, the call in assay [1], in assay [2], in assay [3], in [4], in assay [6] and in assay [7] was inactive. Besides, the compound was classed as inactive in assay [16], in [10] and in [14]. In addition, the Potency entry in [8], in assay [11], in assay [12], in assay [13] and in assay [15] was “inactive” throughout.
Consider `CCOC(=O)c1ccccc1`, for which the result in assay [1], in assay [2], in [3], in assay [4], in [6] and in assay [7] was inactive. The compound was classed as inactive in assay [16], in [10] and in assay [14]. The Potency result in [8], in assay [9] and in [15] was “inactive” in each case.
In the case of `Cc1ncc([C@@H](CCCCCCc2ccc3c(n2)NCCC3)CC(=O)O)cn1`, the call in assay [1], in assay [2], in assay [3], in assay [4], in assay [6] and in assay [7] was inactive. Further, the outcome in assay [10] and in [14] was inactive. For the same compound, the Potency entry in [11], in assay [13] and in assay [15] was “inactive” each time.

The values are drawn from PubChem BioAssay (Tox21).
